Screening data: PubChem, National Center for Advancing Translational Sciences (NCATS)
WRN helicase inh: qHTS for Inhibitors of WRN Helicase. 360,000 compounds, 0.46% hits. Potency, µM (highest dose often 114 µM), inactives show top-dose activity change, negative = inhibition, usual class: inhibitors. WRN helicase unwinding, fluorescent forked duplex, kinetic; also: % is scaled to controls: 0 for no effect and ±100 for the full control effect; nearly all actives have a fitted effect of over 55% in size
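Primary qHTS, 1536-well format. 20 nM WRN + compound, 15 min RT; start with 100 nM forked fluorophore/quencher duplex, 2 mM ATP (final); kinetic read ex 525/em 598 nm.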
POLK inh: qHTS for Inhibitors of Polymerase Kappa | DNA polymerase kappa (Homo sapiens), Q9UBT6 | purified Pol kappa, fluorescent DNA synthesis assay, 10 min | Potency, µM (doses to about 107 µM), inactives show top-dose activity, negative = inhibition, hits mostly inhibitors | 400,000 compounds, 0.53% hits | AID 588579, 2011; also: % is scaled to controls: 0 for no effect and ±100 for the full control effect
Target sequence (Q9UBT6 whole entry, looked up): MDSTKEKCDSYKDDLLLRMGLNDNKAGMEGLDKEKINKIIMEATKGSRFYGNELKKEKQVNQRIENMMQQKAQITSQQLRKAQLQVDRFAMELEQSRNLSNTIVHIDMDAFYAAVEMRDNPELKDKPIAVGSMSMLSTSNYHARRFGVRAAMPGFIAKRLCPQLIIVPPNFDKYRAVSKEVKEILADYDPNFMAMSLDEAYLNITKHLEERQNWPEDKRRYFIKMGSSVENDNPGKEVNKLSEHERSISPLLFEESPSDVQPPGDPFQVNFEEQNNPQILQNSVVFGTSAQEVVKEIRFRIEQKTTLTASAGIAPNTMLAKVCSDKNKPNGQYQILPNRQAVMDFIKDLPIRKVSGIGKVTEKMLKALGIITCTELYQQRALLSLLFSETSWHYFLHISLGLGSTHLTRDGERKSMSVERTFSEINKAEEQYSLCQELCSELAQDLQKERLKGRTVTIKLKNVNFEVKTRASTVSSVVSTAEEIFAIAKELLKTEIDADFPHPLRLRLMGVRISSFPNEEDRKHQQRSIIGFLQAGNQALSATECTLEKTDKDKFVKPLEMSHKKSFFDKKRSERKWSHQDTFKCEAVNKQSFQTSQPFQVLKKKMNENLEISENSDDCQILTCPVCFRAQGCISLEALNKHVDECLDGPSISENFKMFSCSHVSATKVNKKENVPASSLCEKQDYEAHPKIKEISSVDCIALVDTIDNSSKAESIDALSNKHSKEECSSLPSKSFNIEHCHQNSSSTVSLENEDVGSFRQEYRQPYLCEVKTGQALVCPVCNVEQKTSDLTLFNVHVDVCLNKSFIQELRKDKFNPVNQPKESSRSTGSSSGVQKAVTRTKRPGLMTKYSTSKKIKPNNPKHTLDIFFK
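Fluorescent qHTS in 1536-well format: enzyme (10 nM) and compound sat 15 min at room temperature before 50 nM substrate (final) was added. Signal taken at 0 and 10 min; no-enzyme buffer wells were negative controls.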
POLI inh: qHTS for Inhibitors of Polymerase Iota; DNA polymerase iota (Homo sapiens), Q9UNA4; Pol iota fluorescent replication assay, 10 min; Potency, µM (doses to about 115 µM), without a hit: at the top dose activity, negative = inhibition, actives largely listed as inhibitors; 390,000 compounds, 1% hits
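Pol iota at 10 nM preincubated 15 min with compounds at room temperature; reaction started with fluorescent substrate, 50 nM final. Fluorescence read kinetically at 0 and 10 min; buffer-only wells as negative control.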
Pol beta inh: qHTS Assay for Inhibitors of DNA Polymerase Beta. P06746. Pol beta primer extension/strand displacement, fluorescence kinetic. Potency, µM (doses to about 114 µM), without a hit: top-dose activity change, negative = inhibition, actives largely listed as inhibitors. 340,000 compounds, 1.3% hits. AID 485314, 2010; also: % is scaled to controls: 0 for no effect and ±100 for the full control effect
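Pol beta (10 nM) was preincubated with compound for 15 min at room temperature. The reaction was then started with 50 nM substrate and read immediately and after a further 10 min at room temperature.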
POLH inh: qHTS for Inhibitors of Polymerase Eta; recombinant Pol eta, fluorescent DNA replication assay; Potency, µM (series often up to 114 µM), for the others: at the top dose activity change, negative = inhibition, usual class: inhibitors; 390,000 compounds, 1.2% hits; AID 588591, 2011; also: % is scaled to controls: 0 for no effect and ±100 for the full control effect
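Pol eta (10 nM) was preincubated with compounds for 15 min at room temperature, after which fluorescent replication substrate (50 nM final) was added to start the reaction. Fluorescence was read kinetically at 0 and 10 min.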
FEN1 inhibitor: qHTS Assay for the Inhibitors of Human Flap endonuclease 1 (FEN1). Potency, µM (titrated, usually from 114 µM), without a hit: top-dose activity change, negative = inhibition, actives largely listed as inhibitors. 390,000 compounds, 0.35% hits. P39748. Recombinant FEN1 flap cleavage, fluorescence, 15 min; also: % is scaled to controls: 0 for no effect and ±100 for the full control effect; nearly all actives have a fitted effect of over 65% in size
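Compounds are tested as a concentration series against 10 nM FEN1; after a 15 min room-temperature preincubation, 50 nM substrate starts cleavage, with plate reads at 0 and 15 min. Normalized responses are fitted by a Hill equation.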
Numbers without * were called inactive; ? = inconclusive; nt = no result given; [ ] = dose if it differs, or a comment. Only some compounds are listed: those with a hit (about 2.4% of all), similar ones and a draw of the others. Calls follow the shape of the dose curve; as a rule, active = well fitted curve in the direction sought with a large enough effect; inconclusive = small, poorly fitted or top-dose-only effect, or another doubt; inactive = no such curve, though single readings can be large; an effect the other way counts as inactive or inconclusive. Potency is read from the fitted curve at half-maximal effect.

SMILES | WRN helicase inh | POLK inh | POLI inh | Pol beta inh | POLH inh | FEN1 inhibitor
CCOCCCn1c(SCc2nc3sc(C(=O)O)c(C)c3c(=O)[nH]2)nnc1-c1ccc(Cl)cc1 | -21% | -5% | 50% | -11% | -21% | 9%
O=C1C=C(Nc2ccccc2O)c2ccccc2C1=O | ? | -9% | 32µM* | 10% | 25µM* | -8%
O=C(N/N=C/c1ccco1)C1CC1c1ccccc1 (centres undefined) | -32% | ? | 32µM* | 16µM* | ? | -4%
O=C(O)C1CC(c2ccc(F)cc2)=NO1 (centres undefined) | -6% | -11% | -3% | 7.9µM* | -2% | -2%
Fc1ccc(-c2cc(-c3ccccc3)c3c(n2)-c2cc(F)ccc2OC3)cc1 | nt | 6% | 25% | 2% | -14% | -3%
CC(Cc1ccc(O)c(O)c1)(NN)C(=O)O (centres undefined) | nt | -2%[60.1 µM] | nt | nt | nt | nt
O=C(Cn1cnc2c(oc3ccccc32)c1=O)Nc1ccc(F)cc1F | nt | -18% | -2% | 7% | -5% | 0%
O=C(CCl)Nc1nc(-c2ccco2)c(-c2ccco2)s1 | -6%[11.6 µM] | -32% | ? | ? | 13µM* | -7%
Cc1ccc(S(=O)(=O)NNc2ccccc2)c(C)c1 | 50µM* | -8% | -10% | ? | -6% | 1%
CCN(CC)c1ccc(C=C2C(=O)OC(C)(C(C)(C)C)OC2=O)cc1 (centres undefined) | ? | 2% | ? | 14% | -13% | -13%
O=c1cc(-c2ccc(F)cc2)[nH][nH]1 | 4%[11.6 µM] | -1% | 1.8µM* | 2% | -19% | 4%
CCOC(=O)c1c(-n2c(C)cc(C=O)c2C)sc2c1CCCC2 | -5% | -12% | 0% | -20% | -12% | -9%
COc1ccccc1CNc1ncnc2ccc(-c3ccccc3C#N)cc12 | nt | 5%[60.1 µM] | nt | nt | nt | nt
COc1ccc(C(=O)Oc2ccc(/C=N/Nc3ccc(Cl)c(C(=O)O)c3)cc2OC)cc1 | -20% | -28% | 9% | ? | 79µM* | ?
Cc1cc(Br)ccc1OCC(=O)NNC(=O)C(=O)Nc1ccccc1 | -23% | -19% | ? | 28µM* | -16% | -13%
CCOC(=O)c1cc2c(=O)n3cccc(C)c3nc2n(C)c1=N | nt | nt | nt | 79µM* | nt | nt
O=C1c2ccccc2C(=O)N1c1cccc(-c2csc(Nc3ccc4c(c3)OCO4)n2)c1 | nt | nt | nt | 28µM* | nt | nt
O=[N+]([O-])c1cc(-c2nc(-c3ccccc3)no2)ccc1N1CCOCC1 | nt | -6% | 18% | -2% | -17% | -6%
CCOc1ccccc1NC(=O)Cn1c(=O)n(Cc2ccc(OC)cc2)c(=O)c2oc3ccccc3c21 | nt | -6% | 16% | 35% | 5% | -3%
CCOCCCn1c(=N)c(C(N)=S)cc2c(=O)n3cccc(C)c3nc21 | -27% | 0% | ? | -23% | -5% | -25%
O=C(O)c1cc(NCc2cc(O)ccc2O)ccc1O | nt | 50µM* | 18µM* | nt | nt | 8.9µM*
O=C(CSc1ccc(Cl)cc1)Nc1ccc(-c2nc3ccccc3[nH]2)cc1 | -27% | -16% | -44% | 32µM* | ? | -16%
COc1ccc(CNc2ncnc3cc(Cl)ccc23)cc1OC | 6% | -8% | 154% | -22% | -17% | 2%
Cc1ccccc1Cc1c(C)nc2nc(SCC(=O)NCc3ccco3)nn2c1C | 3% | 0% | -1% | 5% | 5% | -11%
O=C(OC1CCCCC1)c1ccc2c(c1)C1C=CCC1C(C(=O)O)N2 (centres undefined) | nt | nt | nt | 2.2µM* | nt | nt
SMILES | WRN helicase inh | POLK inh | POLI inh | Pol beta inh | POLH inh | FEN1 inhibitor
Cc1ccc(-c2nc3ccccc3s2)cc1NC(=S)NC(=O)/C=C/c1ccco1 | ? | -7% | ? | ? | 20µM* | 10%
COCCNc1nc(-c2cccc(NS(C)(=O)=O)c2)nc2ccccc12 | nt | 25µM* | nt | nt | nt | nt
Cc1sc2nc(SCc3ccc(C(=O)O)cc3)n(Cc3ccco3)c(=O)c2c1C | -19% | -5% | ? | ? | 79µM* | 1%
[O-][N+](=NC1C=Cc2ccccc21)C1C=Cc2ccccc21 (centres undefined) | nt | -6% | -14% | nt | nt | -13%
Cc1cc(=O)cc(C)n1-c1ccc(Br)cc1 | 16µM* | 4% | 44% | -13% | -16% | -5%
O=C(/C=C/c1ccc([N+](=O)[O-])cc1)NCc1ccco1 | -26%[57.1 µM] | -15% | 2% | -17% | -13% | -7%
C/C(=C(/CCOC(=O)C(C)C)SS/C(CCOC(=O)C(C)C)=C(\C)N(C=O)Cc1cnc(C)nc1N)N(C=O)Cc1cnc(C)nc1N | nt | 2%[19.4 µM] | nt | nt | nt | nt
O=C(CSc1nc(-c2ccccc2)nc2ccccc12)Nc1cccc(C(=O)O)c1 | -14%[11.6 µM] | 1% | ? | 0% | 35µM* | -14%
CCN1CCN(c2cc(C)c3cc(NC(=O)/C=C/c4ccc(OCCC(C)C)cc4)ccc3n2)CC1 | nt | 1% | 10% | 9% | 5% | -5%
CSCCOC(=O)c1[nH]c2c(c1C)C(=O)CC(c1ccco1)C2 (centres undefined) | 56µM* | 32µM* | ? | 7.9µM* | 18µM* | ?
C=CCn1c(NS(=O)(=O)c2ccccc2)c(S(=O)(=O)c2ccc(C)cc2)c2nc3ccccc3nc21 | -14% | 5% | 3.2µM* | ? | 89µM* | -11%
Cn1c(=O)cc(OCCCC(=O)Nc2ccc(F)cc2)c2ccccc21 | nt | -9% | 0% | -19% | 4% | 5%
CCc1ccccc1NC(=O)CN1C(=O)CCSc2ccc(S(=O)(=O)N3CCCC3)cc21 | nt | -9%[60.1 µM] | -4% | 13% | -6% | 1%
